Bioassay records as filed in PubChem BioAssay.
Sampled rows, rich in hits. Any-hit rate of the full collection: about 1.6%.
gsp agonist: qHTS for Agonist of gsp, the Etiologic Mutation Responsible for Fibrous Dysplasia/McCune-Albright Syndrome: qHTS | gsp mutant cells, cAMP HTRF, 30 min | Potency, µM (highest dose often 76.9 µM), for inactives: at the highest dose activation (cAMP increase), usual class: activators | hit rate 0.13% among 340,000 | AID 624287, 2012; active means well fitted activation curve with a large enough effect; inconclusive means small, poorly fitted or top-dose-only effect, or another doubt; inactive means no such curve, though single readings can be large or run the other way; cell line not stated here;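 further: phosphodiesterase inhibitor Ro 20-1724 added with compounds to block cAMP breakdown; potency means the concentration at half of the fitted maximal effect; nearly all actives have a fitted effect of over 60% in size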
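Cells stably selected in G418 were plated at 2000/well, grown 16-24 hr, then given compounds in DMSO with the PDE inhibitor […] (300 uM solution added) for 30 min at 37C; cAMP was read by HTRF.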
FBPA coupling cs: qHTS Assay for Inhibitors of Fructose-1,6-bisphosphate Aldolase from Giardia Lamblia: Coupling assay counterscreen | activity change, negative = inhibition, % at 58.2 µM, hits read low | hit rate 0.67% among 290,000 | coupling enzyme system counterscreen, AmpLite Red fluorescence; in the data active means activity change below about -30%; further: on the % scale 0 is the no-effect control and ±100 the full control effect
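Counterscreen of the coupled detection system alone, without aldolase: glyceraldehyde-3-phosphate coupling enzymes plus AmpLite Red readout. Compounds at 57.5 uM final, 10 min RT preincubation, 20 min RT reaction, fluorescence 525/598 nm.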
RXFP1 antagonist: qHTS Assay for Antagonists of the Relaxin Receptor RXFP1. Relaxin receptor 1 (Homo sapiens), Q9HBX9. HEK293-RXFP1, relaxin-stimulated cAMP HTRF, 30 min; hits give low values. activity change, negative = inhibition, % at 57.5 µM. hit rate 0.59% among 350,000;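 active means activity change of -60% or lower, but not beyond a set lower limit; inconclusive means change between -60% and -40%, or beyond the set limit; inactive means change above -40%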; further: on the % scale 0 is the no-effect control and ±100 the full control effect
Target sequence (Q9HBX9 whole entry, looked up): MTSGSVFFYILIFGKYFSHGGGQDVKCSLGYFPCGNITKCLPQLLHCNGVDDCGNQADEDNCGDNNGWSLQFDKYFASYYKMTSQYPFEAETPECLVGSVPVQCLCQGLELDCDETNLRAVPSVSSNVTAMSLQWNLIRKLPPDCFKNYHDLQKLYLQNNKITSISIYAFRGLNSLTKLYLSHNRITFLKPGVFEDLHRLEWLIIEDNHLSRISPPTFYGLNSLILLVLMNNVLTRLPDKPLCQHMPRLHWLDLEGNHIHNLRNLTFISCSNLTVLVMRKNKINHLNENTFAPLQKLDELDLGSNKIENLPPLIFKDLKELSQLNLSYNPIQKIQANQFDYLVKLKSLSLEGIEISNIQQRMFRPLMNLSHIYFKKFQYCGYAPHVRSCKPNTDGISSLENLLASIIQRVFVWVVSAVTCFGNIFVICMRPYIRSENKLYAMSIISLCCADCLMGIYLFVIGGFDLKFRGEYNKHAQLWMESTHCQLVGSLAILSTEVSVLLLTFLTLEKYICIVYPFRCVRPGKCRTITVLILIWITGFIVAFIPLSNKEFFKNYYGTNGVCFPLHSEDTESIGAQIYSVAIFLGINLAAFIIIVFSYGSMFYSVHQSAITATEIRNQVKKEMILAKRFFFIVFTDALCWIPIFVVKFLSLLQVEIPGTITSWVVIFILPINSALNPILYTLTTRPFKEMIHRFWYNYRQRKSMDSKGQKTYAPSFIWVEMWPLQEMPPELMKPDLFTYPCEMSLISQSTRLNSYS
gsp antag: qHTS for Antagonists of gsp, the Etiologic Mutation Responsible for Fibrous Dysplasia/McCune-Albright Syndrome: qHTS; gsp-mutant cells, cAMP HTRF, 30 min; Potency, µM (titrated, usually from 76.9 µM), for inactives: at the highest dose activity change, negative = inhibition, actives largely listed as inhibitors; hit rate 0.4% among 340,000; AID 624288, 2012; calls by dose curve; cell line not stated here;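 further: intracellular cAMP measured with PDE inhibitor Ro 20-1724 present during compound exposure; potency means the concentration at half of the fitted maximal effect; on the % scale 0 is the no-effect control and ±100 the full control effect; nearly all actives have a fitted effect of over 65% in size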
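G418-selected cells were plated in DMEM/10% FBS for 16-24 h at 37C, then treated with compounds plus the PDE inhibitor […] (300 uM solution added) for 30 min at 37C. Intracellular cAMP was measured by HTRF after 30 min lysis at room temperature.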
Giardia killer: Small Molecules that selectively kill Giardia lamblia: qHTS. AID 540267, 2011. Giardia lamblia trophozoite viability. activity change, % at 7.66 µM, hits read low. hit rate 0.15% among 340,000; in the data active means activity change below about -80%; inconclusive means between about -30% and that limit;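 further: parasites exposed to compound for two days anaerobically before the ATP read; on the % scale 0 is the no-effect control and ±100 the full control effect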
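Anaerobic 48 hrs incubation at 37 deg C of 100 trophozoites/well with test compounds; ATPLite 1-Step luminescence, 15-30 min RT, reports cellular ATP as viability.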
RXFP1 agonist: qHTS Assay for Agonists of the Relaxin Receptor RXFP1; HEK293T-RXFP1 cAMP TR-FRET, 30 min; response scale: percent of porcine relaxin response, buffer zero; Potency, µM (series often up to 57.5 µM), without a hit: at the top dose activation, hits mostly activators; hit rate 0.3% among 370,000; Relaxin receptor 1 (Homo sapiens), Q9HBX9; active means well fitted activation curve with a large enough effect; inconclusive means small, poorly fitted or top-dose-only effect; further: potency means the concentration at half of the fitted maximal effect; on the % scale 0 is the no-effect control and ±100 the full control effect; nearly all actives have a fitted effect of over 60% in size
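cAMP rise read by TR-FRET after 30 min, 37C compound exposure (up to 58 uM) in RXFP1-transfected HEK293 cells with Ro 20174 present. EC50 from Hill-equation fits, with 29 nM porcine relaxin as 100% and buffer as basal.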
* hit, by the source's call; ! = not active in a repeat; [ ] = dose if it differs, or a comment.

Screening CC1CCN(C2=C(NS(=O)(=O)c3ccc(Cl)cc3)C(=O)c3ccccc3C2=O)CC1 returned gsp agonist -22%, FBPA coupling cs -34*, RXFP1 antagonist 3, gsp antag 1%, Giardia killer 12 and RXFP1 agonist -1%.
`COc1ccccc1NC(=O)c1ccc(NC(=O)COC(=O)CC(NC(=O)c2ccccc2Cl)c2ccccc2)cc1` (stereo not given) gave gsp agonist 22%, FBPA coupling cs -3, RXFP1 antagonist -20, gsp antag -8%, Giardia killer -13 and RXFP1 agonist -2%.
COc1ccc(NC(=O)c2ccco2)cc1N was read as gsp agonist -51%, FBPA coupling cs -41*, RXFP1 antagonist -11, gsp antag -13%, Giardia killer 12 and RXFP1 agonist -3%.
Screening COc1ccc(C(=O)Nc2nc3c(s2)CCCC3)cc1Cl returned RXFP1 antagonist -71* and RXFP1 agonist 1%.
For O=C(O)c1ccc(N=N/C(=N\Nc2ccc(C(=O)O)cc2)c2ccccc2)cc1 the results were gsp agonist -1%, gsp antag -5%, Giardia killer -9 and RXFP1 agonist -3%.
For CCCCNC(=O)c1ccc2c(c1)NC(=O)C(CS(=O)(=O)Cc1cccc(C)c1)N2 (stereo not given) the results were RXFP1 antagonist -23 and RXFP1 agonist 16%.
For C[C@@H]1CN([C@H](C)CO)C(=O)c2cc(Br)cnc2O[C@H]1CN(C)C(=O)c1ccccc1 the results were gsp agonist -22% and RXFP1 antagonist -9.
Cc1cc(C)cc(N=Cc2[nH]c3ccc(Br)c(Cl)c3c2O)c1 was read as gsp agonist 11%, FBPA coupling cs -19, RXFP1 antagonist -8, gsp antag 0%, Giardia killer -8 and RXFP1 agonist 3%.
For Cc1ccsc1C(=O)NNC(=O)c1ccc(NS(=O)(=O)c2cccs2)cc1 the results were gsp agonist -58%, gsp antag 11µM*, Giardia killer -15 and RXFP1 agonist 3%.
Screening CN(C(=O)CSc1nc2ccc(NC(=O)CCc3ccccc3)cc2s1)c1ccccc1 returned RXFP1 agonist 0%.
For Cc1cccc(CNC(=O)C2CCN(c3nc4ccc(Cl)cc4[nH]3)CC2)c1 the results were RXFP1 antagonist -72* and RXFP1 agonist 5%.
For Cc1cc(-c2ccc(C(C)C)c(S(=O)(=O)Nc3cc(C)on3)c2)on1 the results were gsp agonist inconclusive, FBPA coupling cs -1, RXFP1 antagonist -65*, gsp antag -27%, Giardia killer -17 and RXFP1 agonist 1%.
O=C(O)c1cc(C(=O)O)c(-c2ccccc2)c(C(=O)O)c1 was read as gsp agonist 1%, FBPA coupling cs 0, RXFP1 antagonist -5, gsp antag 15%, Giardia killer 4 and RXFP1 agonist 0%.
O=C(NCc1ccccc1CN1CCCC1)c1ccc(S(=O)(=O)Nc2ccccc2)cc1 was read as gsp agonist 6% and RXFP1 antagonist -5.
Screening COc1ccccc1N1CCN(C(=O)Cc2cccs2)CC1 returned gsp agonist -48%, FBPA coupling cs -32*, RXFP1 antagonist -8, gsp antag 0%, Giardia killer -2 and RXFP1 agonist -1%.
For COc1ccc2nc(C)cc(N/N=C/c3cccc(OC)c3O)c2c1 the results were gsp agonist -38%, FBPA coupling cs -1, RXFP1 antagonist -26, gsp antag -6%, Giardia killer -83* and RXFP1 agonist 0%.
`Cc1ccc(C(=O)c2c(C)oc3c2C(=O)C(=O)c2ccccc2-3)cc1` gave gsp agonist 8%, FBPA coupling cs -79*, RXFP1 antagonist -36, gsp antag -5%[15.4 µM], Giardia killer -26 and RXFP1 agonist 2%.
CCC(=O)Nc1ccc(NC(=O)CSc2nc3c(c(=O)n(C)c(=O)n3C)n2CC)cc1 was read as gsp agonist 47%[15.4 µM], FBPA coupling cs 4, RXFP1 antagonist 21, gsp antag 22%, Giardia killer -24 and RXFP1 agonist 16µM*.
For O=S(=O)(c1cccc(NC(=S)N2CCN(c3cccc(Cl)c3)CC2)c1)C(F)F the results were gsp agonist -3%[15.4 µM], FBPA coupling cs -6, RXFP1 antagonist -31, gsp antag 32µM*, Giardia killer 6 and RXFP1 agonist -3%.
Cc1nc(SCC(=O)Nc2cccc(S(=O)(=O)N3CCOCC3)c2)nc(C)c1C was read as gsp agonist inconclusive, RXFP1 antagonist 25, gsp antag 20% and Giardia killer 8.
Cc1ccc(C)c(NC(=O)Nc2ccc3c(c2)OCO3)c1 was read as gsp agonist 20%, RXFP1 antagonist 1, gsp antag 7%, Giardia killer -21 and RXFP1 agonist 0%.
For CCN1CCN(Cc2c3ccccc3cc3ccccc23)CC1 the results were gsp agonist -4%[15.4 µM], FBPA coupling cs 2, RXFP1 antagonist -60*, gsp antag -1%, Giardia killer 5 and RXFP1 agonist -1%.
CCOC(=O)C(C)Sc1nc(-c2ccco2)cc(C(F)(F)F)c1C#N (stereo not given) was read as gsp agonist -20%, FBPA coupling cs 6, RXFP1 antagonist -19, gsp antag 35µM*, Giardia killer 17 and RXFP1 agonist 1%.
`Cc1ccc(C(=O)N2CCN(c3ccccc3)CC2)cc1S(=O)(=O)N1CCCC1` gave gsp agonist -40%, FBPA coupling cs 1, RXFP1 antagonist 4, gsp antag 32µM*, Giardia killer -24 and RXFP1 agonist 0%.
